Source: PubChem BioAssay AID2551 (National Center for Advancing Translational Sciences (NCATS), 2010)
“And” between values parts separate entries of the source, which are not always exact repeats. Equal entries are not always repeated. About 17,000 (5.5%) of roughly 310,000 compounds were called active. About 11% were inconclusive and are not listed. The call rests on the fitted dose curve; in most records, active means well fitted inhibition curve with a large enough effect; inconclusive means small, poorly fitted or top-dose-only effect, or effect the other way; inactive means no such curve, though single readings can be large or run the other way. For the sample, actives were picked, then their nearest neighbours and some compounds at random. The source holds several records for some structures; these can differ, active in one and inactive in another.

Each molecule was assayed against Nuclear receptor ROR-gamma (Mus musculus) (UniProt P51450) (assay: qHTS for inhibitors of ROR gamma transcriptional activity). Conditions: Drosophila S2 Gal4-RORgamma UAS-luciferase reporter, 20 h; series mostly up to 53.6 µM; activity change, negative = inhibition: at the top concentration.
Text: NIH Molecular Libraries Probe Production Network [MLPCN] NIH Chemical Genomics Center [NCGC] MLPCN Grant: R03 DA026211-01 Assay Provider: Dan Littman, New York University Assay Overview: The retinoic acid-related orphan receptor (ROR) gamma is a transcription factor that has a central role in the differentiation of Th17 cells, a subset of T helper cells that secrete the inflammatory cytokines IL-17, IL-17F, and IL-22. Th17 cells have been implicated in graft versus host disease, autoimmune disease and asthma. ROR gamma is induced in naive T helper cells in the presence of TGF-beta combined with IL-6, IL-21, or IL-23, and thereafter directs the expression of the Th17 lineage cytokines. To study the mechanism of action of ROR gamma, an insect cell-based assay was screened. This Drosophila Schneider cell line was stably transfected with two vectors: a gene expressing a fusion of the Gal4 DNA binding domain and ROR gamma transactivation domain under the control of the metallothionine promoter and a Photinus luciferase reporter regulated by the Gal4 binding site enhancer, UAS. […] Small molecule inhibitors of ROR gamma activity are detected by a decrease in luciferase reporter activity.
Assay Protocol Summary: For screening, 600 cells in 4 uL/well were dispensed into white solid 1536-well plates (Grenier) using a solenoid-based dispenser. Following transfer of 23 nL compound or DMSO vehicle by a pin tool, the plates were incubated 1 hr at ambient temperature, and 1 uL/well copper sulfate (700 uM final concentration) was added. The plates were centrifuged 15 s at 1000 RPM and incubated 20 hr at ambient temperature. After addition of 1.5 uL Photinus luciferase detection reagent, the plates were incubated 10 min at ambient temperature and then read by an ViewLux (Perkin Elmer) to detect luminescence. Keywords: NIH Roadmap, MLPCN, MLI, MLSMR, qHTS, NCGC, qHTS, nuclear hormone receptor, retinoic acid-related orphan receptor, ROR gamma
Further: nearly all actives have a fitted effect of over 60% in size.
On the % scale 0 is the no-effect control and ±100 the full control effect; potency means the concentration at half of the fitted maximal effect.

Chain of Nuclear receptor ROR-gamma (Mus musculus) (P51450 whole entry, looked up, the tested form may be a part): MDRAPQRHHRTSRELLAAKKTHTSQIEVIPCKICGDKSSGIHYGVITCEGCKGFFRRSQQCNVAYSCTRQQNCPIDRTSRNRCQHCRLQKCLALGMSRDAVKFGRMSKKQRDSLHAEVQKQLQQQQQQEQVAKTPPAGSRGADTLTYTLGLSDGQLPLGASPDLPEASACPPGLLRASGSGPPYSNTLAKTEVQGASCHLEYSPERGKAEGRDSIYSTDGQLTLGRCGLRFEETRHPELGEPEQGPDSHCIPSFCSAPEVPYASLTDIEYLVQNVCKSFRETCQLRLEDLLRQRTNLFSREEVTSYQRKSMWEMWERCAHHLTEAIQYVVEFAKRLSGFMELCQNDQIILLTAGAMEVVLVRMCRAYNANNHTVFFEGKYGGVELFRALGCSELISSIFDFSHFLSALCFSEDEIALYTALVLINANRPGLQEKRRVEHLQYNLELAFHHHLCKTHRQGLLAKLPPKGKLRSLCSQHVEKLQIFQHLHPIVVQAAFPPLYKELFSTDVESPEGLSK

SMILES	activity change, negative = inhibition	Potency
CC(C)(c1ccccc1)c1ccc(O)cc1	2.59% (inactive)	–
Cc1cc(C)cc(C(=O)N(CCc2ccccc2)C2=CC3CCC(C2)N3C)c1 (stereo not given)	–	12.6 µM (active)
CCCCCn1c(=O)c(C(=O)NCc2ccccn2)c(O)c2ccccc21	–	5.01 µM (active)
CC(=O)c1c(O)c(C)c(O)c(Cc2c(O)c3c(c(C(=O)/C=C/c4ccccc4)c2O)OC(C)(C)C=C3)c1O	15.8% (inactive)	–
CC(=O)[O][Sn]([c]1ccccc1)([c]1ccccc1)[c]1ccccc1	–	0.891 µM (active)
O=C(Nc1cccc(F)c1)N1CC[C@@]2(CCCN(C(=O)Oc3ccccc3)C2)C1	–	inactive
CC(C)(C)C(O)(CCc1ccc(Cl)cc1)Cn1cncn1 (stereo not given)	3.39% (inactive)	–
CN1C2C=C(N(C(=O)c3ccc(Cl)cc3)c3ccccc3)CC1CC2 (stereo not given)	-23.9% (inactive)	–
N#Cc1cc(Br)c(O)c(Br)c1	29.7% (inactive)	–
COc1ccc(C2N3CC(C)(C)CN23)cc1 (stereo not given)	17.3% (inactive)	–
C=CCN1CCC23c4c5ccc(O)c4O[C@H]2C(=O)CC[C@@]3(O)C1C5 (stereo not given in full)	14.1% [at 10 µM] (inactive)	–
C[C@]12O[C@H](C[C@@]1(O)C(=O)O)n1c3ccccc3c3c4c(c5c6ccccc6n2c5c31)CNC4=O	13.2% (inactive)	–
CCN1C[C@]2(COC)C(O)C[C@H](OC)[C@@]34C5C[C@]6(O)C(OC)C(O)[C@](OC(C)=O)(C5C6OC(=O)c5ccccc5)C(C(OC)C23)C14 (stereo not given in full)	–	inactive
CN(C)C[C@H]1CCCC[C@]1(O)c1cccc(O)c1	-2.52% (inactive)	–
c1ccc(N2CC[C@@]3(CCCNC3)C2)nc1	-12.7% (inactive)	–
c1ccc(CCCCN2CCC(c3ccccc3)CC2)cc1	-10.4% (inactive)	–
c1ccc2sc(SNC3CCCCC3)nc2c1	–	8.91 µM (active)
CN[C@@H]1C[C@H]2O[C@@](C)([C@@H]1OC)n1c3ccccc3c3c4c(c5c6ccccc6n2c5c31)C(=O)NC4	-41% [at 10 µM] (inactive)	–
CC/C(=N\NC(=O)c1ccccc1O)c1c(O)n(Cc2ccccc2)c(=O)[nH]c1=O	–	12.6 µM (active)
Nc1ccc(-c2ccc(N)c(N)c2)cc1N	12.8% (inactive)	–
C[C@@H]1C[C@H]2CC[C@H](O2)[C@H](C)C(=O)O[C@@H](C)C[C@@H]2CC[C@@H](O2)[C@@H](C)C(=O)O[C@H](C)C[C@H]2CC[C@H](O2)[C@H](C)C(=O)O[C@@H](C)C[C@@H]2CC[C@@H](O2)[C@@H](C)C(=O)O1	–	0.891 µM (active)
CCCCCn1c(=O)c(C(=O)Nc2c(C)n(C)n(-c3ccccc3)c2=O)c(O)c2ccccc21	11.8% (inactive)	–
COC([CH2][Hg])CNC(=O)c1ccccc1OCC(=O)O (stereo not given)	-0.223% (inactive)	–
ClCCBr	14.1% (inactive)	–
COc1cc(-n2c(=S)[nH]c3ccc(C)cc3c2=O)c(Cl)cc1Cl	–	2.51 µM (active)

SMILES	activity change, negative = inhibition	Potency
CCN1C[C@]2(C)CC[C@H](O)[C@@]34[C@@H]5CC6[C@@H](OC)C[C@@](O)([C@@H]5[C@@H]6O)[C@H](C[C@@H]23)[C@H]14	23.8% [at 16.9 µM] (inactive)	–
O=C1C2CCN(CC2)C1(CO)CO	–	inactive and 25.1 µM (active)
ClC(Cl)=C(Cl)C(Cl)=C(Cl)Cl	11.4% (inactive)	–
N#CC(C#N)=Cc1cc(O)c(O)c([N+](=O)[O-])c1	-101% (inactive)	–
CCOc1ccc(-c2cc(C)[n+](CCN(CC)CC)c(-c3ccc(OCC)cc3)c2)cc1	-64.7% (inactive)	–
O=C(O)c1ccccc1NC(=O)C1C2CCC(O2)C1C(=O)O (stereo not given)	-10.6% (inactive)	–
CCCCC/C=C\C/C=C\C/C=C\C=C\[C@H](CCCC(=O)O)OO	-25.9% (inactive)	–
Clc1ccc([C@@H]2C[C@H]3CC[C@@H]2N3)cn1	24.9% (inactive)	–
CC[C@@H]1CN2CC[C@@H]1C[C@H]2[C@H](O)c1ccnc2ccc(OC)cc12	2.09% (inactive)	–
C[C@@H]1C[C@@H]2O[C@H]2/C=C\C=C\C(=O)Cc2c(Cl)c(O)cc(O)c2C(=O)O1	–	10 µM (active)
CC1=CC(=O)C2=C(C)C[C@H](O)[C@H]3[C@H](C)C(=O)O[C@@H]3C12 (stereo not given in full)	2.61% (inactive)	–
COc1ccc(C2Oc3c(I)c(OC)cc(OC)c3CC2O)cc1OC (stereo not given)	12.7% (inactive)	–
CN1CCCC(=C(c2cccs2)c2cccs2)C1	0.594% (inactive)	–
O=C1CCc2cccc3c2N1CC3	-10.2% (inactive)	–
CCC(C)C(=O)O[C@@H]1C[C@@]2(C)C(c3ccoc3)OC(=O)CC23OC2(C)O[C@@]14[C@@]1(C)C(CC(=O)OC)C5(C)CC1(O)C(O)(C5OC(=O)C1(C)OC1C)C(OC(C)=O)[C@@]34O2 (stereo not given in full)	40.2% (inactive)	–
CCCCCCCCCCCCN=C(N)N	15.1% (inactive)	–
C1CC[C@H]([C@@]23C[C@H](C[C@H]4CCCN[C@H]42)[C@@H]2CCCCN2C3)NC1	9.81% (inactive)	–
COc1ccccc1-c1[se]c2ccccc2c1I	17.7% (inactive)	–
O=c1[nH]c(=S)n(C2CC2)c(O)c1/C=N/N1CCOCC1	-6.79% (inactive)	–
C[C@H]1CC[C@@]2(NC1)O[C@@H]1C[C@H]3[C@@H]4CC=C5C[C@@H](O)CC[C@]5(C)[C@@H]4CC[C@]3(C)[C@@H]1[C@@H]2C	0.0152% [at 16.9 µM] (inactive)	–
N#Cc1c(Cl)c(Cl)c(Cl)c(C#N)c1Cl	–	2.51 µM (active)
COc1cccc(-c2nc3ccc(N4CCN(C)CC4)cc3[nH]2)c1	–	1.12 µM (active)
Cc1cccc([C@H](C)c2cnc[nH]2)c1C	-27.6% (inactive)	–
CCCCC(=O)N/N=C/c1c(O)n(CCC2=CCCCC2)c(=O)[nH]c1=O	-37.8% (inactive)	–
CC[C@]1(O)C(=O)OCc2c1cc1n(c2=O)Cc2cc3ccccc3nc2-1	-21.8% (inactive)	–
